Laboratory results reported in PubChem BioAssay (EPA / NIEHS).
Where “and” joins values, the source holds several entries; their conditions need not be identical. Equal values may be shown once. Inconclusive results are not listed. Some structures have more than one record in an assay (separate samples or runs), and their calls can disagree. Calls of active or inactive are those of the source. Rule for the calls, unless noted: active = hit-call score of the fitted dose curve at least 0.9, where 1 is the maximum; inactive = score below 0.9.

What was measured:
[1] = ATG_PXRE_CIS: Attagene CIS-FACTORIAL HepG2 Assay for human Pregnane X Receptor Element (PXRE) (AID 2282957); conditions: HepG2 Attagene CIS-FACTORIAL PXRE reporter, mRNA; actives raise or lower the signal
Outline: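 Read-out: fluorescence of reporter-specific RT-PCR products resolved by capillary electrophoresis, fitted bidirectionally relative to DMSO. Human HepG2 liver cells carried transfected cis-promoter reporter units and were exposed to chemicals for 24 h.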

[2] = ATG_PPRE_CIS: Attagene CIS-FACTORIAL HepG2 Assay for human Peroxisome Proliferator-activated Response Element (PPRE) (AID 2282958); conditions: HepG2 PPRE cis-element reporter, Attagene transcription factor profiling; actives raise or lower the signal
Outline: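 Cells are first transfected transiently with the multiplexed reporter library, then dosed for 24 h. Total RNA is reverse-transcribed, amplified, fluorescently end-labeled and HpaI-cut before capillary electrophoresis; activity is fitted bidirectionally against DMSO controls.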

[3] = ATG_RORE_CIS: Attagene CIS-FACTORIAL HepG2 Assay for human RAR-related Orphan Receptor Element (RORE) (AID 2282959); conditions: HepG2 Attagene cis-factorial RORE reporter, mRNA; actives raise or lower the signal
Outline: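 Cells were HepG2 carrying transfected cis-regulated reporter constructs, dosed for 24 hours. Total RNA was reverse-transcribed and reporter cDNA amplified, fluorescently labeled and sized by capillary electrophoresis. Activity was fitted bidirectionally relative to DMSO.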

[4] = ATG_Sox_CIS: Attagene CIS-FACTORIAL HepG2 Assay for human SRY-box transcription factor (SOX) (AID 2282960); conditions: HepG2 Attagene cis-factorial SOX reporter, mRNA; actives raise or lower the signal
Outline: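 Transient MRTU transfection of HepG2; 24 h compound incubation; TriZol RNA, oligo(dT) RT, PCR, 6-FAM primer extension, HpaI cut, CE. Bidirectional fit, DMSO = baseline.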

[5] = target: Transcription factor Sp1 (Homo sapiens) (UniProt P08047); assay: ATG_Sp1_CIS: Attagene CIS-FACTORIAL HepG2 Assay for human Specificity Protein 1 (Sp1) (AID 2282961); conditions: HepG2 Sp1 cis-reporter transcription, actives raise or lower the signal
Outline: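 Endogenous Sp1 activity was gauged in human liver HepG2 cells bearing transfected reporter units under a cis-regulating promoter. After 24 h dosing, reporter mRNA was quantified by RT-PCR with capillary electrophoresis, and activity fitted bidirectionally versus DMSO.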

[6] = ATG_SREBP_CIS: Attagene CIS-FACTORIAL HepG2 Assay for human Sterol Regulatory Element Binding (SREBP) (AID 2282962); conditions: HepG2 Attagene cis-factorial SREBP reporter, mRNA; actives raise or lower the signal
Outline: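 In this cis-format assay, HepG2 liver cells express reporters controlled by promoter elements responsive to native transcription factors. Exposure lasts 24 h; reporter mRNA fluorescence from capillary electrophoresis gives the signal, fitted bidirectionally against DMSO.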

[7] = target: Signal transducer and activator of transcription 3 (Homo sapiens) (UniProt P40763); assay: ATG_STAT3_CIS: Attagene CIS-FACTORIAL HepG2 Assay for human Signal Transducer and Activator of Transcription 3 (STAT3) (AID 2282963); conditions: HepG2, Attagene cis-factorial STAT3 reporter transcription; actives raise or lower the signal
Outline: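 Cis-factorial format: endogenous transcription factors in HepG2 drive transfected reporter units. After 24 h treatment, reporter RNA was reverse-transcribed, amplified, FAM-labelled and HpaI-digested before CE analysis; activity scored in both directions against DMSO.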

[8] = ATG_TA_CIS: Attagene CIS-FACTORIAL HepG2 Assay for human TA Basal Promoter (AID 2282964); conditions: HepG2 Attagene CIS-factorial TA basal promoter reporter; actives raise or lower the signal
Outline: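 HepG2 cells transiently transfected with multiplexed cis-promoter reporter units, dosed 24 h. Reporter mRNA measured by RT-PCR, 6-FAM labelling, HpaI digestion and capillary electrophoresis; bidirectional fit versus DMSO baseline, serving as background control.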

[9] = ATG_TCF_b_cat_CIS: Attagene CIS-FACTORIAL HepG2 Assay for human T-Cell-Factor with beta-catenin (TCF/b-cat) (AID 2282965); conditions: HepG2 TCF/beta-catenin cis-reporter transcription, actives raise or lower the signal
Outline: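 Measured: reporter mRNA in HepG2 transiently transfected with cis-promoter reporter units, 24 h after chemical addition. Fitting was bidirectional, DMSO as negative control.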

[10] = ATG_TAL_CIS: Attagene CIS-FACTORIAL HepG2 Assay for human TAL Basal Promoter (AID 2282966); conditions: HepG2 Attagene cis-factorial TAL promoter reporter; actives raise or lower the signal;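 note: background control endpoint measuring basal TAL promoter reporter mRNA not a specific factor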
Outline: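 HepG2, transient MRTU transfection, 24 h compound exposure; RNA → oligo(dT) RT → PCR → 6-FAM primer extension → HpaI digest → CE fluorescence. Bidirectional curve fit vs DMSO. Background-control readout.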

[11] = ATG_TGFb_CIS: Attagene CIS-FACTORIAL HepG2 Assay for human Transforming Growth Factor (TGF) (AID 2282967); conditions: HepG2 Attagene CIS TGFb reporter, mRNA transcription; actives raise or lower the signal
Outline: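 HepG2 cells transiently transfected with cis-promoter-driven multiplexed reporter units; 24 h compound exposure. Reporter mRNA measured by RT-PCR, 6-FAM labeling, HpaI digestion and capillary electrophoresis; bidirectional fit versus DMSO baseline.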

[12] = ATG_VDRE_CIS: Attagene CIS-FACTORIAL HepG2 Assay for human Vitamin D Receptor Element (VDRE) (AID 2282968); conditions: HepG2 VDRE cis-reporter transcription, actives raise or lower the signal
Outline: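 Measures endogenous factor activity through cis-element-driven reporter transcripts in transiently transfected HepG2. Cells are treated 24 h; reporter mRNA is quantified by RT-PCR and capillary electrophoresis; fitting is bidirectional.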

[13] = target: Nuclear receptor subfamily 1 group I member 3 (Homo sapiens) (UniProt Q14994); assay: ATG_CAR_TRANS: Attagene TRANS-FACTORIAL HepG2 Assay for human Constitutive Androstane Receptor (CAR) (AID 2282969; active = hit-call score of the fitted dose curve at least 0.9, where 1 is the maximum;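 note: activators raise reporter mRNA above DMSO so AC50 marks induction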); conditions: HepG2 Attagene TRANS-FACTORIAL CAR reporter
Outline: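 Signal is reporter mRNA induction relative to DMSO, measured 24 h after dosing by RT-PCR with fluorescent primer extension and capillary electrophoresis. Human HepG2 liver cells carried transiently transfected chimeric NR-Gal4/GAL4-UAS reporter constructs.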

[14] = target: X-box-binding protein 1 (Homo sapiens) (UniProt P17861); assay: ATG_Xbp1_CIS: Attagene CIS-FACTORIAL HepG2 Assay for human X-box Binding Protein 1 (XBP1) (AID 2282972); conditions: HepG2 XBP1 cis-element reporter, Attagene multiplex; actives raise or lower the signal
Outline: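 Changes in reporter transcript abundance, read by RT-PCR and capillary electrophoresis, reflect endogenous transcription factor activity. Transfected HepG2 cells received compound for 24 hours; DMSO defined baseline for bidirectional analysis.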

[15] = ATG_M_19_TRANS: Attagene TRANS-FACTORIAL HepG2 Assay for M19 Transcription Factor (Internal Marker) (AID 2282974; active = hit-call score of the fitted dose curve at least 0.9, where 1 is the maximum); conditions: HepG2 Attagene TRANS-FACTORIAL M19 internal marker reporter
Outline: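 Cells: human HepG2, transiently transfected with multiplexed reporter transcription units. Exposure: 24 h. Detection: RT-PCR of reporter mRNA with capillary electrophoresis. Analysis: gain-of-signal vs DMSO.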

[16] = ATG_GAL4_TRANS: Attagene TRANS-FACTORIAL HepG2 Assay for GAL4 (Internal Marker) (AID 2282976; active = hit-call score of the fitted dose curve at least 0.9, where 1 is the maximum); conditions: HepG2 Attagene TRANS GAL4 internal marker reporter
Outline: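 RT-PCR/capillary electrophoresis readout of reporter mRNA. HepG2, transient MRTU transfection (GAL4-UAS reporters), 24 h compound exposure. Background-control endpoint, positive direction vs DMSO baseline.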

[17] = target: Steroid hormone receptor ERR1 (Homo sapiens) (UniProt P11474); assay: ATG_ERRa_TRANS: Attagene TRANS-FACTORIAL HepG2 Assay for human Estrogen-Related Receptor alpha (ERRa) (AID 2282971; active = hit-call score of the fitted dose curve at least 0.9, where 1 is the maximum); conditions: HepG2 Attagene TRANS reporter, ERRa transactivation
Outline: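 Transfected HepG2, 24 h dosing, ERRa-Gal4 chimera driving GAL4-UAS reporter. Readout: reporter mRNA via RT-PCR plus capillary electrophoresis (fluorescence). Positive direction vs DMSO control.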

[18] = target: Glucocorticoid receptor (Homo sapiens) (UniProt P04150); assay: ATG_GR_TRANS: Attagene TRANS-FACTORIAL HepG2 Assay for human Glucocorticoid Receptor (GR) (AID 2282978; active = hit-call score of the fitted dose curve at least 0.9, where 1 is the maximum;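 note: activators score as hits since higher reporter transcript over DMSO is fitted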); conditions: HepG2 Attagene TRANS GR reporter, mRNA transcription
Outline: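 In this trans-factorial format, exogenous NR-GAL4 chimeric proteins in transfected HepG2 cells regulate GAL4-UAS reporter transcription. After 24 h treatment, reporter mRNA induction relative to DMSO is read by RT-PCR and capillary electrophoresis.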

[19] = target: Estrogen receptor (Homo sapiens) (UniProt P03372); assay: ATG_ERa_TRANS: Attagene TRANS-FACTORIAL HepG2 Assay for human Estrogen Receptor alpha (ERa) (AID 2282970; active = hit-call score of the fitted dose curve at least 0.9, where 1 is the maximum); conditions: HepG2 Attagene TRANS ERa GAL4 reporter, mRNA
Outline: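 Reporter mRNA induction after 24 hours, detected by fluorescent RT-PCR and capillary electrophoresis, gives the read-out. Cells are HepG2 transiently transfected with GAL4-UAS reporter transcription units responding to chimeric NR-Gal4. Activity is taken as gain of signal over DMSO baseline.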

[20] = target: Estrogen-related receptor gamma (Homo sapiens) (UniProt P62508); assay: ATG_ERRg_TRANS: Attagene TRANS-FACTORIAL HepG2 Assay for human Estrogen-Related Receptor gamma (ERRg) (AID 2282977; active = hit-call score of the fitted dose curve at least 0.9, where 1 is the maximum;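 note: hits increase reporter signal over DMSO so potencies reflect activators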); conditions: HepG2 Attagene TRANS reporter, ERRg transactivation
Outline: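 Readout: fluorescent reporter-mRNA fragments resolved by capillary electrophoresis after RT-PCR and HpaI cut. Cells: transiently transfected HepG2 carrying GAL4-UAS reporters driven by exogenous NR-Gal4 chimeras, dosed 24 h. Activity fitted upward relative to DMSO baseline.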

Measured: AC50

Signal transducer and activator of transcription 3 (Homo sapiens), sequence (P40763 whole entry, looked up): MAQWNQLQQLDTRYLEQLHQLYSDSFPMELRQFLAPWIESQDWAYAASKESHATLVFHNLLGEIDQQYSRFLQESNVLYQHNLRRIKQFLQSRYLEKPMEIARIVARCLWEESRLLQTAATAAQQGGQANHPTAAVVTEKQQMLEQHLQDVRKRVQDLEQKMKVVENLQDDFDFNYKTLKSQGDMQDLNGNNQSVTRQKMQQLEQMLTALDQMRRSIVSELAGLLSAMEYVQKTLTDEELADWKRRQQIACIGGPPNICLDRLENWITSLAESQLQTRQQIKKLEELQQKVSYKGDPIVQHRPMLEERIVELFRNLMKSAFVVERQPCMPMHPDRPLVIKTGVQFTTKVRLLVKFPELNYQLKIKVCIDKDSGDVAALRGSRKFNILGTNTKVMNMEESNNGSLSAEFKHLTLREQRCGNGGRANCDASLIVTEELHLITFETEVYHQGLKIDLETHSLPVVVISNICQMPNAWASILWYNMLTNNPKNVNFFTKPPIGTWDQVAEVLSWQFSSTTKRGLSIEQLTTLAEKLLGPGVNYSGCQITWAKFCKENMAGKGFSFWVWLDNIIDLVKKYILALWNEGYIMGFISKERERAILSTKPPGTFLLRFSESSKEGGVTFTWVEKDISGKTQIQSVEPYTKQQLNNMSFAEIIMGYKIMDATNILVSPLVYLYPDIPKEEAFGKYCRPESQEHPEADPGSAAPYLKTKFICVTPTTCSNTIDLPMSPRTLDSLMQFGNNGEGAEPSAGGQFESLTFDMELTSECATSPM
Nuclear receptor subfamily 1 group I member 3 (Homo sapiens), sequence (Q14994 whole entry, looked up, the tested form may be a part): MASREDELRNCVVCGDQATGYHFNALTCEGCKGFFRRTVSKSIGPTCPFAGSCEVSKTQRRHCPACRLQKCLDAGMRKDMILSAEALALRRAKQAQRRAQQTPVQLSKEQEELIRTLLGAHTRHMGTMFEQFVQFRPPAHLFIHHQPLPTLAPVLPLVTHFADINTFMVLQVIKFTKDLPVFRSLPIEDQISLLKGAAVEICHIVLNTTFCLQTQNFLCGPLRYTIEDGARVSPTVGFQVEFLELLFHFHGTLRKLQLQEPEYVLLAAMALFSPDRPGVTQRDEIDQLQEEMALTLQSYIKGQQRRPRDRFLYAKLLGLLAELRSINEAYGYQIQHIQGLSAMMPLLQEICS
X-box-binding protein 1 (Homo sapiens), sequence (P17861 whole entry, looked up): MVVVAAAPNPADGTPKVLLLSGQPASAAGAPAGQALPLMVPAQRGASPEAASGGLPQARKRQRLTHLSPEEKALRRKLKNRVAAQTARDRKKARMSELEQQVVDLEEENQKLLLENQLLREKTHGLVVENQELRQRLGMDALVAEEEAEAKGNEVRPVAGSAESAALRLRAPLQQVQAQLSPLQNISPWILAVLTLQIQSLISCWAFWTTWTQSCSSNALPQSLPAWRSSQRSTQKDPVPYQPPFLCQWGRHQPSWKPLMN
Glucocorticoid receptor (Homo sapiens), sequence (P04150 whole entry, looked up, the tested form may be a part): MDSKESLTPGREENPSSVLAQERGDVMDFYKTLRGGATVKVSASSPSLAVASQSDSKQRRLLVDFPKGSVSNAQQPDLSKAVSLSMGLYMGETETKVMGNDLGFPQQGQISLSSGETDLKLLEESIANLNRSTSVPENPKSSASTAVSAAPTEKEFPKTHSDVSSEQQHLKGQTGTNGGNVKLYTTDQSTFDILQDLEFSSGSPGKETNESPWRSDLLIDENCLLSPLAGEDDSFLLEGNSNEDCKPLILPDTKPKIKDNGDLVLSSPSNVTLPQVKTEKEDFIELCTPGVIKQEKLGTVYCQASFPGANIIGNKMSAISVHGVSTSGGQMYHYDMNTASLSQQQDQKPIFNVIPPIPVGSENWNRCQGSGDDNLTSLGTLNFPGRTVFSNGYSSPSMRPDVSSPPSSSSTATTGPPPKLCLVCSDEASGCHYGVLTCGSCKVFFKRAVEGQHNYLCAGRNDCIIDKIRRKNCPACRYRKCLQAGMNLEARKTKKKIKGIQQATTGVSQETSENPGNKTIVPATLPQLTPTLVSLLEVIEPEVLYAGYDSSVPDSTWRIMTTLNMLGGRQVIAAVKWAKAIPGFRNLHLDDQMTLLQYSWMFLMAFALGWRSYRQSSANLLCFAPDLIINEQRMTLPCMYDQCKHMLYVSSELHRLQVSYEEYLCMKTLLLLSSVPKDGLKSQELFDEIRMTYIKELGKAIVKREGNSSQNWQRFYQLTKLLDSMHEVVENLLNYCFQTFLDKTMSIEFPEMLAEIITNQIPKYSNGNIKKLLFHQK
Estrogen receptor (Homo sapiens), sequence (P03372 whole entry, looked up, the tested form may be a part): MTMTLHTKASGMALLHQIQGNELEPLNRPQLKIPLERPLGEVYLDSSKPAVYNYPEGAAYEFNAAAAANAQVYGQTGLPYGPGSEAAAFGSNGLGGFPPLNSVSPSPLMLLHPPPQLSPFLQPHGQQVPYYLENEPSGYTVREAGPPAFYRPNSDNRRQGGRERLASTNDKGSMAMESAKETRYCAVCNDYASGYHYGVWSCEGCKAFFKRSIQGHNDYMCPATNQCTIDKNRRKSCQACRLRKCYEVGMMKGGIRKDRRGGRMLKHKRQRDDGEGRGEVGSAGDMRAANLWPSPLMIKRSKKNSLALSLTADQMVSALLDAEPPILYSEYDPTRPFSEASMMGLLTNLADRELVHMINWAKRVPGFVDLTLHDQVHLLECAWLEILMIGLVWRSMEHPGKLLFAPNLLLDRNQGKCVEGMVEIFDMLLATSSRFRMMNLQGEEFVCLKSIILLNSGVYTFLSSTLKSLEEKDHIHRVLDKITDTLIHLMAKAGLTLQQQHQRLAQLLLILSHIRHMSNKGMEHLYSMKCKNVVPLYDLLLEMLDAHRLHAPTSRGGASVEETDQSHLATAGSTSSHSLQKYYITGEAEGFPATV
Estrogen-related receptor gamma (Homo sapiens), sequence (P62508 whole entry, looked up, the tested form may be a part): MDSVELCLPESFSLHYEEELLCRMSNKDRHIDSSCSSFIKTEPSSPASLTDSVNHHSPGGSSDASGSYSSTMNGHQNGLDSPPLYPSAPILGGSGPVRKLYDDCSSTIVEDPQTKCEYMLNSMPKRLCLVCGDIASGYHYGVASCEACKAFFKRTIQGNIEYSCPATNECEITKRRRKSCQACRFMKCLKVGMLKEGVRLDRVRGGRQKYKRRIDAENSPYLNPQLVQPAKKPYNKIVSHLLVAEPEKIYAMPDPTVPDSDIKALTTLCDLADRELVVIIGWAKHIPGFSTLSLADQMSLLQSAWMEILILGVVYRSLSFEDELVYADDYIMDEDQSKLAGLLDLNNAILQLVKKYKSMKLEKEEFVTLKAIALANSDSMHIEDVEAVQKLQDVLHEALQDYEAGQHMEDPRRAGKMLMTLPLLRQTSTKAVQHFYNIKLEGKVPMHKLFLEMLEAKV
Transcription factor Sp1 (Homo sapiens), sequence (P08047 whole entry, looked up): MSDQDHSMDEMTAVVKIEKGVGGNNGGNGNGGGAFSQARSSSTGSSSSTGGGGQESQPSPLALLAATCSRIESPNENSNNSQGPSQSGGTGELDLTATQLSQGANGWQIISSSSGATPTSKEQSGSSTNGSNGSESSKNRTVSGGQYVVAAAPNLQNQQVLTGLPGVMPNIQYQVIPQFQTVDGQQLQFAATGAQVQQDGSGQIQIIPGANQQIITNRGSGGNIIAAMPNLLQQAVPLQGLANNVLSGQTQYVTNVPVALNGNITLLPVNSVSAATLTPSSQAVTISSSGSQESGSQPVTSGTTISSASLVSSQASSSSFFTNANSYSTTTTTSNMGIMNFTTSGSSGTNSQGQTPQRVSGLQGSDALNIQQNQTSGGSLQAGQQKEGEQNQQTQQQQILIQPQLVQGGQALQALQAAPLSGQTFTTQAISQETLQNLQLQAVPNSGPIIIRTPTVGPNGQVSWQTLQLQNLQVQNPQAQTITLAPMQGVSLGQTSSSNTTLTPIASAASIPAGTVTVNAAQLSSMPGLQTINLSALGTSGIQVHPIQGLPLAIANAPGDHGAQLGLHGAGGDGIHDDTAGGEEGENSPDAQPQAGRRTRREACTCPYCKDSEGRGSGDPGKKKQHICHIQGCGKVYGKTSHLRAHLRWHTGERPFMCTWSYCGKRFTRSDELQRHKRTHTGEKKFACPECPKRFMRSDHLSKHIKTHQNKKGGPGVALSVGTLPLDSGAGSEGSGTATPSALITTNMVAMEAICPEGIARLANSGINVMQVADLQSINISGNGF
Steroid hormone receptor ERR1 (Homo sapiens), sequence (P11474 whole entry, looked up, the tested form may be a part): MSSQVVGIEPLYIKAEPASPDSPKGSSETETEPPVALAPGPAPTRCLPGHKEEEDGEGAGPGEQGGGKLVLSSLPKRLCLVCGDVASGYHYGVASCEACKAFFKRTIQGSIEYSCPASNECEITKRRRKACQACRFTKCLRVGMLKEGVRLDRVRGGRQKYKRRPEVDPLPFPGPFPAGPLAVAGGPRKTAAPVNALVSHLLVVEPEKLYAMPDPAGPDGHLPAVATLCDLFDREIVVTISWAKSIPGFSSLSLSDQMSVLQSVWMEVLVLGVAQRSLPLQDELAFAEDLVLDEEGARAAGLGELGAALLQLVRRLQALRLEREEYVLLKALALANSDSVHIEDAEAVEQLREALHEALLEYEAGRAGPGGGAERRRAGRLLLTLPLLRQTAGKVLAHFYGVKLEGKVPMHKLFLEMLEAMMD

COc1cc([N+](=O)[O-])ccc1N
not listed: [17] | [18] | [19] | [20]
inactive: all other assays above

Cc1cc(C(=C2C=CC(=Nc3ccc(S(=O)(=O)O)cc3)C=C2)c2ccc(Nc3ccc(S(=O)(=O)O)cc3)cc2)cc(S(=O)(=O)O)c1N
not listed: [15] | [16] | [19] | [20]
inactive: all other assays above

C/C=C/C(=O)C1=C(C)CCCC1(C)C
active: [1] 2.03 µM | [4] 46.1 µM | [5] 35.4 µM | [6] 44.9 µM | [9] 62.7 µM | [12] 7.43 µM | [14] 34.6 µM
not listed: [13] | [15]
inactive: all other assays above

CC(C)(C)c1ccc(O)c(O)c1
active: [1] 2.45 µM [middle of 5 runs] | [3] 45.8 µM and 27.9 µM and 54.2 µM | [6] 57.1 µM | [11] 100 µM and 46.6 µM and 42.3 µM | [12] 4.28 µM [middle of 5 runs]
inactive: [2] | [3] | [4] | [5] | [6] | [7] | [8] | [9] | [10] | [11] | [14] | [16] | [18]

C=CC(=O)OCCC(F)(F)C(F)(F)C(F)(F)C(F)(F)C(F)(F)C(F)(F)F
active: [19] 12.8 µM
not listed: [15] | [17] | [20]
inactive: all other assays above

O=C(NCc1ncc(C(F)(F)F)cc1Cl)c1c(Cl)cccc1Cl
active: [1] 0.799 µM | [6] 10.1 µM
not listed: [13] | [15] | [16] | [17] | [19] | [20]
inactive: all other assays above

O=c1cc(-c2ccccc2)oc2ccc3ccccc3c12
active: [1] 1.08 µM and 2.24 µM | [19] 2.05 µM
inactive: [2] | [3] | [4] | [5] | [6] | [7] | [8] | [9] | [10] | [11] | [13] | [19] | [14] | [20]
